Screening data from PubChem.
The full list was thinned out, with hits kept by preference.
TbPYK inhibitor: inhibitors of Trypanosoma brucei pyruvate kinase. TbPYK enzyme, Kinase-Glo Plus ATP luminescence, 45 min. Potency, µM (top dose mostly 76.8 µM), inactives show at the highest dose activity, negative = inhibition, hits mostly inhibitors. 410,000 tested, 0.12% active. AID 624173; note: potency is the fitted concentration of half-maximal effect; % is set by controls: 0 for no effect and ±100 for the full control effect; nearly all actives have a fitted effect of over 50% in size
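Luminescence from Kinase-Glo Plus, added after a 45-minute room-temperature reaction, served as the end-point read-out. The enzyme and substrate were preincubated with compound before ADP (130 uM final) initiated turnover. Concentration-effect curves came from normalized qHTS data.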
NS1 inh: influenza NS1 inhibition | Potency, µM (doses to about 46.1 µM), for the others: at the top dose activity, positive = more growth | 270,000 tested, 0.4% active | AID 2326; calls by dose curve; note: potency is the fitted concentration of half-maximal effect; actives are rising curves; nearly all actives have a fitted effect of over 50% in size
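Recovery from NS1-induced slow growth read by OD600 in budding yeast switched to galactose assay medium (pH 6.0, -URA) at 1:100 dilution. Compound 23 nl per well; the matching strain lacking NS1 serves as control.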
SARS PLpro yeast: SARS-CoV PLP inhibition in yeast; S. cerevisiae expressing SARS-CoV PLpro, growth rescue; Potency, µM (top dose mostly 32.9 µM), without a hit: at the highest dose activity, positive = growth rescue, usual class: activators; 330,000 tested, 0.19% active; AID 485353; calls by dose curve; note: potency is the fitted concentration of half-maximal effect; 0% is about no effect; nearly all actives have a fitted effect of over 55% in size
Shiga inhibitor: inhibitors of Shiga toxin in Vero cells | inhibition, % at 38.7 µM | 290,000 tested, 9.2% active | Vero cells, Shiga toxin protein synthesis inhibition reporter; in the data active = inhibition mostly above about 28%, no sharp cut-off; inactive = mostly below about 43%; note: 0% is about no effect
Cycloheximide cs: counter-screen hit for Shiga toxin inhibitors, cycloheximide; cell reporter, cycloheximide protein synthesis inhibition counterscreen; max response, %; 300,000 tested, 12% active; in the data active = max response mostly above about 13%, no sharp cut-off; inactive = mostly below about 14%; note: read at 38.3 µM for the half of the compounds with a filed dose; 0% is about no effect
LmPK inhibitor: blocks Leishmania mexicana pyruvate kinase activity; Q27686; 290,000 tested, 0.37% active; Potency, µM (doses to about 57.5 µM), for the others: at the highest dose activity change, negative = inhibition, hits mostly inhibitors; purified LmPK, Kinase-Glo ATP luminescence, 1 h; AID 1721; note: potency is the fitted concentration of half-maximal effect; % is set by controls: 0 for no effect and ±100 for the full control effect
Target sequence (Q27686 whole entry, looked up): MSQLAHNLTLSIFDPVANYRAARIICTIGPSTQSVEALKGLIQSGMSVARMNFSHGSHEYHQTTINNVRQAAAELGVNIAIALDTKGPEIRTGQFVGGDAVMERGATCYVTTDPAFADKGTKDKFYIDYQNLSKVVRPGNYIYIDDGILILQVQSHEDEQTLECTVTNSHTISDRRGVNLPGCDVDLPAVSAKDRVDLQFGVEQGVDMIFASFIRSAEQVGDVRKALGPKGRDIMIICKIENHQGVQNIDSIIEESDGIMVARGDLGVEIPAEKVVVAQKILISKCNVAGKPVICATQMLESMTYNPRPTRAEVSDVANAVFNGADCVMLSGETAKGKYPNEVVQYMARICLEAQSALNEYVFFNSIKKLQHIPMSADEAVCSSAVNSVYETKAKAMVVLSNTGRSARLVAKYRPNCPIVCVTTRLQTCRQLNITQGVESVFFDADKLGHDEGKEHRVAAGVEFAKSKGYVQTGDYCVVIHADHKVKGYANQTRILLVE
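ATP generated from ADP (0.1 mM) and PEP (0.5 mM) by 0.1 nM LmPK over 1 h at room temperature (pH 7.2 imidazole buffer) was detected by coupled luciferase luminescence. Values were normalized to uninhibited and no-enzyme wells.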
Numbers without * were called inactive; ? = inconclusive; nt = not tested or not shown. Unless noted, calls come from the whole dose curve; as a rule, active = well fitted curve in the direction sought with a large enough effect; inconclusive = small, poorly fitted or top-dose-only effect, or another doubt; inactive = no such curve, though single readings can be large; an effect the other way counts as inactive or inconclusive.

SMILES	TbPYK inhibitor	NS1 inh	SARS PLpro yeast	Shiga inhibitor	Cycloheximide cs	LmPK inhibitor
O=C1OCCN1CCNCc1cn(-c2ccc(F)cc2)nc1-c1ccccc1Cl	2%	1%	-1%	-8	-1	3%
COc1ccc(C(=O)NNC(=O)C23CC4CC(CC(C4)C2)C3)cc1OC	-3%	nt	-5%	nt	nt	nt
c1ccc(-c2cc3c(-n4cccc4)ncnc3o2)cc1	0%	-7%	-3%	102*	69*	2%
CCCCOc1ccc(C(=O)N2CCC(C)CC2)cc1	5%	-8%	-1%	15	10	-2%
O=C(Nc1cc(-c2ccccc2)[nH]n1)c1ccc(Cl)cc1	7%	1%	0%	88*	51*	3%
COc1cc(C)c(Cl)cc1S(=O)(=O)N1CCSC1	3%	-1%	-5%	-5	-1	1%
CCOC(=O)c1sc(NC(=S)NC(=O)C2CC2)cc1C	-9%	11%	14%	29	20	8%
COc1cccc(NC(=O)c2ccccc2)c1	-10%	nt	-3%	nt	nt	nt
O=C(COc1ccc2ccccc2c1Br)NCc1ccccn1	2%	-8%	-1%	57*	23*	1%
COc1ccc(CNC(=O)c2ccc(-c3ccccc3)cc2)cc1	-2%	-2%	3%	79*	45*	5%
CC(=O)c1ccc(NC(=O)N2CCCC(C(=O)c3ccc4c(c3)OCO4)C2)cc1 (stereo not drawn)	-7%	-3%	-2%	53*	16*	-6%
COc1cc(/C=N/NC(=O)c2sc(N)c(C#N)c2C)cc(Br)c1O	-13%	3%	-2%	-1	-3	-2%
O=C(COC(=O)c1ccc([N+](=O)[O-])o1)Nc1ccc(F)cc1	0%	nt	-12%	nt	nt	nt
Cc1ccc(N2C(=O)c3ccccc3NC2(C(=O)O)c2ccccc2)cc1Cl (stereo not drawn)	6%	0%	0%	99*	66*	1%
Cc1ccc(-n2ncc3c(N(C)C)ncnc32)cc1Cl	-8%	nt	nt	nt	nt	nt
Cc1nn2cc(-c3ccccc3)nc2s1	-27%	-52%	-1%	59	32*	?
O=S(=O)(c1ccccc1)c1ccc(N2CCCCCC2)cc1	-3%	-15%	-1%	nt	21*	0%
O=C(Nc1ccc(F)cc1Cl)C1=COCCO1	-1%	nt	1%	nt	nt	nt
CCCCOc1ccc(CNC(=O)c2cc3n(n2)CCCN(Cc2ccc(C)cc2)C3=O)cc1	0%	nt	nt	nt	nt	nt
C/C(CC(=O)N1CCN(C=O)CC1)=N\NC(=O)c1ccc([N+](=O)[O-])cc1	-15%	-32%	1%	64	20*	8%
C=CCN=Cc1sc2ccc(OCC)cc2c1O	nt	-3%	-15%	153*	51*	-4%
CC(Cl)c1cc(-c2ncc(C(F)(F)F)cc2Cl)no1 (stereo not drawn)	-9%	nt	3%	84*	23*	0%
COC(=O)c1ccc(CNC(=O)COC(=O)c2ccc(N(C)C)cc2)cc1	-3%	6%	0%	-9	5	4%
O=C(Nc1cccc(F)c1)C1CCCN(S(=O)(=O)c2ccccc2)C1 (stereo not drawn)	0%	1%	22%	-6	-5	-7%
O=C(Nc1ccc(Br)cc1)c1ccc2ncsc2c1	-21%	-12%	0%	89*	50*	5%
SMILES	TbPYK inhibitor	NS1 inh	SARS PLpro yeast	Shiga inhibitor	Cycloheximide cs	LmPK inhibitor
C=CCN1C(=O)NC(=O)/C(=C/c2cccn2C)C1=O	5%	13%	-2%	-22	-3	-6%
CS(=O)(=O)c1cccc(C(=O)Nc2ccc(-c3nc4ccccc4[nH]3)cc2)c1	3%	?	17%	6	24	3%
Cc1onc(-c2ccccc2Cl)c1C(=O)NC1CCCCCC1	-1%	-3%	0%	5	11	1%
CC(=O)c1ccc(NC(=S)NCCc2ccccn2)cc1	-5%	4%	14%	21*	43*	-11%
Cc1ccc2nc(NC(=O)COC(=O)c3ccccn3)sc2c1	3%	nt	-3%	119*	36*	-1%
O=c1c2ccccc2oc2cc(NCCCN3CCOCC3)ccc12	-6%	-7%	-5%	35*	40*	0%
COc1ccc(NC(=O)c2cn(CC(C)C)c(=O)c3cc(OC)c(OC)cc23)cc1Cl	-10%	nt	nt	nt	nt	nt
